# hDAT+cocaine: modulates human dopamine transporter uptake under cocaine; Q01959; actives 1.3% (n = 110,000); B-score at 10 µM; LLC-PK1 hDAT cells, [14C]-dopamine uptake with cocaine IC80; actives deviate in either direction;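 active means Z score or B-score, a plate-position-corrected score, falls beyond the plate's 99.7% confidence bounds, in either direction; inactive means both scores lie inside the 99.7% bounds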;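 further: scored against the spread of the other compound wells on the same plate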
# PostGolgi ctrl: growth of the yeast control strain, post-Golgi counter-screen; efflux-deficient yeast background strain, growth absorbance A615, 16 h; inhibition, % at 10 µM; actives 5% (n = 98,000)
# PostGolgi yeast: growth inhibition of a yeast mutant, post-Golgi transport screen; AID 739; post-Golgi transport phenotypic cell assay; actives 0.9% (n = 98,000); inhibition, % at 10 µM;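 further: yeast cells grown in 1536-well plates; yeast grown about 18 h at 30C before absorbance read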
# Cav3 T inh: inhibitors of human Cav3.2 T-type calcium channel; O95180; actives 4% (n = 100,000); B-score at 10 µM; Cav3.2-expressing cells, Fluo-4 calcium fluorescence FDSS; stronger effect = lower value;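 active means single-dose well whose peak fluorescence ratio is a statistical outlier from its plate by either plate-standardised score or position-corrected B-score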
# PLAP act: human PLAP activation; P05187; purified PLAP enzyme, luminescent substrate read-out; stronger effect = higher value; activation fold at 20 µM; actives 1.2% (n = 96,000); in the data active means activation fold above about 2
# * hit, by the source's call; · = no result given. The list is not random: actives were taken first. Their share in the collection is about 9.6%. Unless noted, no stated cut-off is given here; in the data, active means inhibition above about 30%; inactive means the rest.
SMILES,hDAT+cocaine,PostGolgi ctrl,PostGolgi yeast,Cav3 T inh,PLAP act
OC(c1ccccc1)(c1ccc(F)cc1)C(c1ccccc1)N1CCOCC1 (stereo not given),-1.9,31*,7,-2.8*,1.2
CCC(C)/C=C/C1=CC2=C(Cl)C(=O)C3(C)OC(=O)C(C(=O)C(C)C(C)O)C3C2=CO1 (stereo not given),-0.9,·,·,-0.018,·
Cn1c(=O)c2c(SCc3c(F)cccc3Cl)nc(CC(C)(C)C)nc2n(C)c1=O,-0.62,0,-4,-2.1,1.2
Cc1ccc(Cn2c(SCC(=O)N/N=C/c3ccc(C)o3)nc3ccccc32)cc1,0.41,9,1,-10*,1.7
COCCNC(=S)N/N=C(\C)c1ccc(-n2ccnc2)cc1,0.62,-1,0,1,1.2
CCN(CC)C(=S)SCC(=O)Nc1ccc(F)cc1,-1.3,9,-1,1.1,1
CCCc1cc(=O)[nH]c(SCC)n1,1.1,1,-1,0.12,0.9
CCc1ccc(OCC(=O)NC(=S)Nc2ccc(C)cc2C)c(Br)c1,-1.2,0,0,1.1,1
O=C(c1ccc2nc(N3CCOCC3)sc2c1)N1CCN(C(=O)c2ccco2)CC1,0.71,17,3,1.6,0.9
Cc1ccc(C)c2[nH]c(=O)c(CN(CCCN(C)C)C(=O)NCc3ccccc3)cc12,0.34,·,·,0.088,1.7
Cc1ccccc1CNc1ccc(C(CC(N)=O)NC(=O)c2ccccc2)cc1[N+](=O)[O-] (stereo not given),0.072,·,·,0.45,·
C=CCn1c(=O)c2ccccc2n2c(SCc3cc(=O)n4ccsc4n3)nnc12,2.8*,1,-2,1.5,0.9
O=C(Nc1c(-c2ccccc2)nc2sccn12)c1ccccc1,0.1,-1,26,0.53,1
Nc1nc(CN2CCN(c3ccccc3F)CC2)nc(Nc2ccccc2)n1,0.17,1,0,-1.2,1.5
CCCn1nnnc1NC(=O)c1cccs1,-0.65,3,13,1.1,1
Cc1ccc(C)c(N2CCN(C(=O)CCS(=O)(=O)c3cccc4nonc34)CC2)c1,-0.096,5,-2,-2.8,1.3
CSc1ccc2[nH]c(=O)cc(C)c2c1,-0.23,3,-3,-0.3,1
CC1CN(C2CCN(C(=O)c3ccccc3)CC2)CC(C)O1 (stereo not given),0.24,8,0,0.17,1.3
O=C(CSc1nc2ccccc2s1)NCCOc1ccc(Cl)cc1,-0.021,29,-10,-6.2*,0.9
c1ccc2c(c1)ncn2CCC1CCCCC1,1.8,80*,-1,-0.76,1.2
Cc1ccc(Cl)cc1NC1=C/C(=N\S(=O)(=O)c2cccs2)c2ccccc2C1=O,-3.5*,66*,50*,·,1.3
COc1ccc(N2C(=O)[C@@H]3[C@H](C2=O)[C@H]2c4ccccc4C=CN2[C@@H]3C(=O)Nc2ccccc2)cc1,0.1,-2,-1,-3.2,1.4
CCOc1ccc(OCC)c(NC(=O)CN2CCN(c3cccc(C)c3)C(C)C2)c1 (stereo not given),-0.84,30*,2,-0.94,1.1
N#CC1=C(N)OC2=C(C(=O)CCC2)C1Cc1ccccc1 (stereo not given),1.7,·,·,0.18,·
O=S(=O)(/C=C/c1ccccc1)Nc1ccc2c(c1)OCO2,0.93,17,-1,-7.4*,1.2
SMILES,hDAT+cocaine,PostGolgi ctrl,PostGolgi yeast,Cav3 T inh,PLAP act
O=C(c1ccco1)N1CCN(C(=O)c2ccccc2Oc2ccccc2)CC1,-1.2,10,0,-5*,·
Cc1cccc(OCC(=O)NNc2c3ccccc3nc3ccccc23)c1,-1.5,1,0,-2.6,0.9
Cc1ccc(C)c(C(=O)N(Cc2nc(-c3ccc(Cl)cc3)no2)C(C)C)c1,-0.053,32*,-1,·,1.6
Cc1ccc(S(=O)(=O)c2c(C)nn(C(C)(C)C)c2OC(=O)c2ccc(Br)o2)cc1,0.26,17,50*,·,1.1
CCOC(=O)Cn1nnc2c(sc3nc4c(c(-c5ccccc5)c32)CCC4)c1=O,-0.033,32*,2,-0.13,1.1
O=C(O)c1ccc2c(c1)ncn2C1CCCCC1,0.1,2,17,0.52,1
COc1ccc(Cn2c(=O)[nH]c3cc(C(=O)N4CCN(Cc5ccccc5)CC4)ccc3c2=O)cc1,0.23,-3,-2,-7.5*,1.2
O=C(CS(=O)(=O)Cc1ccccc1)Nc1ccc(Cl)cn1,0.52,·,·,0.12,·
O=C(NC(=S)Nc1ccc(N2CCCCC2)cc1)c1cccs1,-0.14,15,-3,-2.3,1
CC(=O)c1ccccc1OCCn1nnc(-c2ccc(C)cc2)n1,0.49,·,·,-5.1*,·
CCOC(=O)c1ccc(NC(=O)C2CCN(S(=O)(=O)CC)CC2)cc1,-7.3*,17,5,0.82,0.9
COc1ccccc1-c1cc(C(=O)NC(C)C)no1,0.0071,13,-3,-0.57,1
CC1CCC(C(C)C)C(OCC(O)CN2CCN(Cc3ccccc3)CC2)C1 (stereo not given),0.15,30*,103*,·,1.4
O=C(Cc1ccccc1)NCC1COc2ccccc2O1 (stereo not given),-0.00031,·,·,-1.6,·
Cc1ccc(C)c2[nH]c(=O)c(CN(CC3CCCO3)C(=O)NC3CCCCC3)cc12 (stereo not given),2.9,10,0,-0.87,1.4
CSc1ccc(S(=O)(=O)NC2CCCCCC2)cc1,1.7,70*,-9,-1.3,0.7
Cc1ccc(-n2c(-c3c(-c4ccccc4)noc3C)n[nH]c2=S)cc1,-0.021,13,-1,1.5,2.1*
COc1ccc(OC)c(C(=O)c2ccccc2)c1,0.43,·,·,-0.37,·
c1csc(Cc2nc(-c3ccc(-n4cccc4)cc3)no2)c1,-1.2,·,·,·,·
COc1ccc(/C=N/NC(=O)c2ccoc2C)cc1COc1c(C)cccc1C,0.58,54*,3,-1.7,0.9
Cc1ccc2c(CC(=O)NCC3COc4ccccc4O3)coc2c1 (stereo not given),0.79,6,1,-6.6*,1.6
CC(=O)NCCC(=O)Nc1ccc(F)cc1C,0.29,31*,-2,·,1
CCCC(c1nnnn1Cc1cccs1)N1CCN(c2nc3ccccc3s2)CC1 (stereo not given),-0.66,19,47*,0.46,1
Cc1cc(Br)cc(C)c1NC(=S)NC(=O)CC(C)C,-8*,8,-1,·,0.8
COc1cccc(C2C3=C(N=C4SCC(=O)N42)c2ccccc2CC3)c1OC (stereo not given),0.34,40*,23,-0.0025,1
COc1ccc(-c2nnc(Nc3nc4c(OC)cccc4s3)o2)c(OC)c1,0.05,7,-4,0.71,·
Cc1cc(NC(=O)CC(CN(C)S(=O)(=O)c2ccccc2)c2ccccc2)no1 (stereo not given),0.63,-1,10,-2.2,0.9
CC(=O)Oc1c(Cl)cc(Cl)cc1/C=C/c1ccc2ccccc2n1,-0.51,54*,-5,0.58,1

# High-throughput results (PubChem)
